LmPK inhibitor = LmPK (Leishmania mexicana) enzyme inhibition; AID 1721; Q27686; Potency, µM (titrated, usually from 57.5 µM), usual class: inhibitors; 290,000 compounds, 0.37% hits; purified LmPK, Kinase-Glo ATP luminescence, 1 h
Target sequence (Q27686 whole entry, looked up): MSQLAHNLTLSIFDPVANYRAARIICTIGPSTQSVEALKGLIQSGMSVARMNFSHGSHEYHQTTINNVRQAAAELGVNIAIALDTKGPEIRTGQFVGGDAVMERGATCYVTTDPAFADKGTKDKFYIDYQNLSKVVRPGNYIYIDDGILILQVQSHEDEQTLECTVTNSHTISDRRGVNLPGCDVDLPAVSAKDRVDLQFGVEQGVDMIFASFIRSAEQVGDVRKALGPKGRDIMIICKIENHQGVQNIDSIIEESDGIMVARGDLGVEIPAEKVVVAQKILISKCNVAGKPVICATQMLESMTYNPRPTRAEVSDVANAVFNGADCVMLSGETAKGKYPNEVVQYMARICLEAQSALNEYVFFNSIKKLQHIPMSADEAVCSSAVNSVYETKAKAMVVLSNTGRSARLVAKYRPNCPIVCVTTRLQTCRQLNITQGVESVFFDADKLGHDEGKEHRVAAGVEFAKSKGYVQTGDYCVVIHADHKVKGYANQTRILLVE
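Screened at intermediate enzyme activity to detect both inhibitors and activators: LmPK at 0.1 nM, with a 0.5 nM enzyme column as activation reference. PEP 0.5 mM, ADP 0.1 mM; ATP detected by luminescence after 1 h.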
RE007 growth inh = less growth of the S. pombe RE007 Vpr strain | S. pombe RE007 Vpr strain, BacTiter-Glo ATP luminescence, 24 h | Potency, µM (top dose mostly 92.2 µM), actives largely listed as inhibitors | 360,000 compounds, 0.21% hits | AID 651644; active = well fitted falling curve with a large enough effect; inconclusive = small, poorly fitted or top-dose-only effect; inactive = no such curve, though single readings can be large or run the other way; note: nearly all actives have a fitted effect of over 50% in size
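Fission yeast RE007 carrying one integrated HIV-1 vpr copy, seeded at OD 0.01 in PMG+AL medium with 23 nL pinned compound. Grown 24 h at 30 degrees; viability read by BacTiter-Glo luminescence after 5 min.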
Sm TGR block = blocks Schistosoma mansoni thioredoxin glutathione reductase | 360,000 compounds, 3% hits | AID 485364 | purified TGR, DTNB reduction, TNB absorbance 405 nm | Potency, µM (series often up to 114 µM), most hits filed as inhibitors; note: nearly all actives have a fitted effect of over 60% in size
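Kinetic colorimetric format: TGR-catalysed, NADPH-driven DTNB reduction monitored via TNB absorbance. Enzyme dispensed at 20 nM; compound exposure 15 min at room temperature before reaction start.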
Tb PYK inh = inhibitors of Trypanosoma brucei pyruvate kinase; AID 624173; TbPYK enzyme, Kinase-Glo Plus ATP luminescence, 45 min; 410,000 compounds, 0.12% hits; Potency, µM (series often up to 76.8 µM), usual class: inhibitors; note: nearly all actives have a fitted effect of over 50% in size
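Glycolytic pyruvate kinase of T. brucei was incubated with substrate, test compound and 130 uM ADP for 45 minutes at room temperature. Luminescent Kinase-Glo Plus signal was measured after 10 minutes.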
AMA1-RON2 inh = disrupts binding of P. falciparum AMA1 to RON2 | AlphaScreen AMA1-biotinylated RON2 peptide binding | Potency, µM (highest dose often 58.2 µM), hits mostly inhibitors | 360,000 compounds, 0.2% hits | AID 720542; note: nearly all actives have a fitted effect of over 45% in size
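AMA1 (3D7) with his tag at 25 nM final met compounds first, then biotinylated RON2 peptide at 25 nM; detection used donor plus acceptor beads, 10 µg/mL apiece, read by AlphaScreen after 30 min at room temperature.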
Hits are given with their value; – = inactive; ? = inconclusive; · = not tested or not shown; [ ] = dose if it differs, or a comment. Compounds with a hit are over-represented: about 3.2% of the library has one in this group of screens. Unless noted, calls come from the whole dose curve; as a rule, active = well fitted curve in the direction sought with a large enough effect; inconclusive = small, poorly fitted or top-dose-only effect, or another doubt; inactive = no such curve, though single readings can be large; an effect the other way counts as inactive or inconclusive.

SMILES	LmPK inhibitor	RE007 growth inh	Sm TGR block	Tb PYK inh	AMA1-RON2 inh
CC(NC(=O)/C=C/c1ccco1)c1nc2ccccc2n1Cc1ccccc1F (centres undefined)	–	–	35µM	–	–
COc1cccc(NC(=O)Cn2c(=O)n(CC(=O)NCCc3ccccc3)c(=O)c3sccc32)c1	·	·	–	–	·
Cc1cc(C)cc(N2Cc3ccccc3C2)c1	–	–	?	–	–
O=C(Nc1ccccc1)c1ccc(NCc2ccco2)c(S(=O)(=O)N2CCOCC2)c1	–	–	31.6µM	–	–
CC(=O)C1=C(c2ccccc2)NC(=O)NC1c1ccc(O)c(O)c1 (centres undefined)	–	–	16µM	–	–
Cc1ccc(CN2CCNC(=O)C2CC(=O)N(C)C(C2CC2)C2CC2)o1 (centres undefined)	–	–	25µM	–	–
Cc1cc(NC(=O)CN(C)S(=O)(=O)c2ccc3c(c2)CCC(=O)N3)ccc1Br	·	·	–	–	·
O=C1c2ccccc2C(=O)c2c1ccc(O)c2O	·	?	·	–	–
Cc1c(C)c2c(c(C)c1OC(=O)CCC(=O)O)CC[C@@](C)(CCC[C@H](C)CCC[C@H](C)CCCC(C)C)O2	·	·	·	–	·
Cc1cc(C(=O)CCl)c(C)n1-c1cccc(S(=O)(=O)N2CCOCC2)c1	–	–	3.55µM	–	–
COC(=O)c1c(C)[nH]c(O)c1C=Nc1ccc(C#N)cc1	–	–	12.6µM	–	–
CN=c1scc(-c2cccs2)n1/N=C/c1ccc(O)c(O)c1O	?	–	?	?	–
Cc1ccccc1C(=O)Nc1nnc(S(=O)(=O)N(C)Cc2ccco2)s1	–	–	3.2µM	–	–
CCCCS(=O)(=O)CC(O)CSc1nc(-c2ccc(C)cc2)cc(-c2ccccc2)c1C#N (centres undefined)	·	·	–	–	·
O=C(COC(=O)/C=C/c1cccs1)Nc1nc(-c2ccccc2)cs1	–	–	22µM	–	–
Cc1ccc2c(=O)cc(C(=O)N(Cc3ccccc3Cl)C3CCS(=O)(=O)C3)oc2c1 (centres undefined)	·	·	–	–	·
CCS(=O)(=O)c1ncc(Cl)c(C(=O)Nc2c(C(=O)Nc3cccc(C)c3)oc3ccccc23)n1	·	·	–	–	·
CC1(C)CC/C(=C\c2ccc(Cl)cc2)C1(O)Cn1cncn1 (centres undefined)	·	·	·	–	·
COc1ccc(C2=NCCn3nc4cc([N+](=O)[O-])ccc4c32)cc1	·	–	25µM	–	–
CCSC1(SCC)N=C(N)C2(C#N)C(c3ccccc3)NC3=C(CCC3)C12C#N (centres undefined)	–	?	?	–	–
O=C(NC1CCCC1)c1ccc(CSc2nc3cccnc3n2Cc2ccccc2F)cc1	·	·	–	–	·
COc1ccc(/C=C/C2=CC(C)(C)NC(=S)N2)cc1	–	–	2.5µM	–	–
CC(C)OCCCn1c(=O)c2ccccc2n2c(-c3ccccc3)nnc12	·	·	–	–	·
Cc1ccc(CNC(=O)Cn2ccc3ccccc3c2=O)o1	–	–	32µM	–	?
CCOC(=O)c1cc([N+](=O)[O-])c([N+](=O)[O-])cc1NC(C)=O	–	–	0.5µM	–	–
SMILES	LmPK inhibitor	RE007 growth inh	Sm TGR block	Tb PYK inh	AMA1-RON2 inh
Cc1ccc(S(=O)(=O)NCC(=O)OC(C(=O)c2ccccc2)c2ccccc2)cc1 (centres undefined)	–	–	–	–	3.2µM
CC(=O)C1=C(C)OC(N)=C(C#N)C1c1cc([N+](=O)[O-])ccc1Cl (centres undefined)	–	–	22.4µM	–	–
O=C(O)C1Nc2ccc(Br)cc2C2C=CCC12 (centres undefined)	–	–	0.89µM	–	10µM
CC[C@]1(O)C[C@H]2CN(CCc3c([nH]c4ccccc34)[C@@](C(=O)OC)(c3cc4c(cc3OC)N(C=O)[C@H]3[C@@](O)(C(=O)OC)[C@H](OC(C)=O)[C@]5(CC)C=CCN6CC[C@]43[C@@H]65)C2)C1	·	·	·	–	·
O=C1/C(=C/c2ccco2)CCc2ccccc21	13µM	?	?	?	–
O=C1C=CC(=O)N1c1ccc(O)cc1	–	6.3µM	0.89µM	?	–
CCC(C)n1c(=O)c2sccc2n2c(CCCC(=O)Nc3ccc(F)cc3)nnc12 (centres undefined)	·	·	–	–	·
CC(=O)NCc1ccc(C(=O)CCl)cc1	–	–	11µM	–	–
O=c1c2cccnc2n(Cc2ccccc2F)c(=O)n1Cc1ccc(F)cc1	·	·	–	–	·
CC(Sc1ccsc1[N+](=O)[O-])C(=O)NCc1ccco1 (centres undefined)	–	–	22µM	–	–
Cc1ccc(CNC(=O)c2c(-c3ccccc3Cl)noc2C)o1	·	·	?	–	·
CCCCCCNC(=O)N[C@H](C(=O)NCCC[C@H]1CN2C(=NC[C@H]2C)N1CCC(c1ccccc1)c1ccccc1)C(C)O (some centres undefined)	–	·	0.501µM	·	·
O=C(COC(=O)c1ncc(Cl)c(Cl)c1Cl)Nc1ccc(Cl)cn1	·	–	40µM	–	–
CCC(C)NC(=O)c1cc(C)no1 (centres undefined)	–	–	–	–	–
CCCOC(=O)/C(=C\C=C\c1ccco1)NC(=O)c1ccccc1	–	–	8.9µM	–	–
COC(=O)c1nc(NC(C)=O)n[nH]1	–	·	–	·	·
Cc1ccccc1NC(=O)C1CCN(S(=O)(=O)c2ccccc2)CC1	·	·	–	–	·
COc1cccc(CNC(=O)C(=O)NCC(c2ccco2)S(=O)(=O)c2ccccc2)c1 (centres undefined)	·	·	–	–	·
COc1ccc(CCNC(=O)c2c(C)nn(-c3ccc(F)cc3)c2-n2cccc2)c(OC)c1OC	·	·	–	–	·
O=C(Nc1ncccn1)c1cc([N+](=O)[O-])cc([N+](=O)[O-])c1	–	–	–	–	–
CN(C)C/C(Cl)=C(\Cl)c1ccccc1	–	–	20µM	–	–
Cc1cc2nc3c(nc2cc1C)C(O)=C3O	–	–	14.1µM	–	–
COc1ccc2ccccc2c1C1CC(=O)N2CN(C)CSC2=C1C#N (centres undefined)	–	–	10µM	?	–
Cc1ccc(S(=O)(=O)NCCc2nnc3ccc(SCc4ccccc4F)nn23)cc1	·	·	–	–	·
Cc1ccccc1/C=N/N1C(=O)CSC1=S	–	–	10µM	–	–
